# From ChEMBL document CHEMBL1961873, “Compounds: GSK PKIS; Assays: Nanosyn kinase panel” (2012)
# Target: Rho-associated protein kinase 1 (Homo sapiens) (UniProt Q13464)
# Conditions: at 0.1 µM
# 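Note: values are mean percent inhibition of ROCK1.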
# Chain of Rho-associated protein kinase 1 (Homo sapiens) (Q13464 2-1354 limits assumed): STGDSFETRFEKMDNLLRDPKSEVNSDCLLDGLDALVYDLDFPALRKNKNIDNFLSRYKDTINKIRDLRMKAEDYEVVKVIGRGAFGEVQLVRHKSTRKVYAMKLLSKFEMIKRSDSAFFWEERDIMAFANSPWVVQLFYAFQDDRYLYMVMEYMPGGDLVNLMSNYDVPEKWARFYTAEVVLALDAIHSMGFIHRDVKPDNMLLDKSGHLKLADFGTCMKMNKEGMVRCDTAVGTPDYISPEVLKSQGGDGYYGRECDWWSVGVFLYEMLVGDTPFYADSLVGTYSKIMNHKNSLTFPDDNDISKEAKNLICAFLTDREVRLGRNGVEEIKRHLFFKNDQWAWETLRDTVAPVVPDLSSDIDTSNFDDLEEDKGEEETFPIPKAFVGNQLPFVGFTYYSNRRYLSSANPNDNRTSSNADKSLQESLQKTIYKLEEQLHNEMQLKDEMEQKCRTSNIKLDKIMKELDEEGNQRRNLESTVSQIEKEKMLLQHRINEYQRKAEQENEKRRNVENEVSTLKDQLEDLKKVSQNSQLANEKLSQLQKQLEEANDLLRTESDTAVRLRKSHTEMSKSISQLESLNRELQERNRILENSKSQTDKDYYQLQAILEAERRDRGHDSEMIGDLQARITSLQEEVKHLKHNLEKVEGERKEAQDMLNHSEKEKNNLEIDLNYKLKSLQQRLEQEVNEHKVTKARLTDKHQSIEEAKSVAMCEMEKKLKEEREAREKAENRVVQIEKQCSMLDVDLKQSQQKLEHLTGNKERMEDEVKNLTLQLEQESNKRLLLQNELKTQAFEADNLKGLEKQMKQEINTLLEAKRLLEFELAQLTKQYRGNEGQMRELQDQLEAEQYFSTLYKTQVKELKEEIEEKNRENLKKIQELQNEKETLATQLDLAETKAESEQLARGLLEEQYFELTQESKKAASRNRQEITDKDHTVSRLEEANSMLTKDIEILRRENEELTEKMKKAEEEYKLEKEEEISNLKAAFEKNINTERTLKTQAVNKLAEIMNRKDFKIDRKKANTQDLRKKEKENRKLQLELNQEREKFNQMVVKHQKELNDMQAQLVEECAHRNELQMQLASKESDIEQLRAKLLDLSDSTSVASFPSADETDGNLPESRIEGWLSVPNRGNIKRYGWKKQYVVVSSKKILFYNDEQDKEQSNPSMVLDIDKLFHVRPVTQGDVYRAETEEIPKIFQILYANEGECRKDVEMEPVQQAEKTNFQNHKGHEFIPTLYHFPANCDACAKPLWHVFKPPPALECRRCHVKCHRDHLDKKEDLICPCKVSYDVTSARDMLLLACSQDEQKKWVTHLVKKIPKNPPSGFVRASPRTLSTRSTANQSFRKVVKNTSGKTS
row,SMILES,inhibition [%]
1,Cc1ccc(O)cc1Nc1ccnc2cc(-c3ccccn3)ccc12,0.91
2,COC(=O)c1sc(-n2cnc3cc(OC)c(OC)cc32)cc1OCc1ccccc1C(F)(F)F,0.1
3,COc1cc2ncn(-c3cc(OCc4ccccc4C(F)(F)F)c(C(=O)N(C)C)s3)c2cc1OC,-0.15
4,CC(C)COC(=O)c1ccc2c(c1)/C(=C/Nc1ccc(S(N)(=O)=O)cc1)C(=O)N2,4.52
5,CCc1nn2ncccc2c1-c1ccnc(NC2CC2)n1,0.66
6,CC(=O)Nc1cccc(C#Cc2cncnc2Nc2ccc(OCc3cccc(F)c3)c(Cl)c2)c1,1.07
7,CCn1cc(-c2ccnc3[nH]ccc23)c(-c2cccc(NC(=O)Nc3ccc(OCc4ccccc4)cc3)c2)n1,-1.8
8,COc1ccc(-c2nn3ncccc3c2-c2ccnc(Nc3ccc4c(c3)OCCO4)n2)cc1,0.43
9,COC(=O)Nc1nc2ccc(S(=O)(=O)c3ccc(NC(=O)Nc4cc(C(F)(F)F)ccc4F)cc3)cc2[nH]1,0.44
10,Cc1ccc2c(-c3ccnc(Nc4ccccc4)n3)c(-c3ccc(F)cc3)nn2n1,1.01
11,COc1cccc(-n2ncc3c(N/N=C/c4ccc(F)cc4)ncnc32)c1,1
12,CCn1c(-c2nonc2N)nc2c(C#CC(C)(C)O)ncc(OC3CCNCC3)c21,3.14
13,Nc1ncc(-c2cccc(S(N)(=O)=O)c2)c2scc(-c3ccc(F)c(Cl)c3)c12,1.03
14,O=C(Nc1n[nH]c2cc(-c3ccc(F)cc3)ccc12)C1CC1,6.12
15,[O-][S+]1CCN(Cc2ccc(-c3ccc4ncnc(Nc5ccc(OCc6cccc(F)c6)c(Cl)c5)c4c3)o2)CC1,2.1
16,Fc1cccc(COc2ccc(Nc3ncnc4sc(-c5ccco5)cc34)cc2Cl)c1,2.54
17,NS(=O)(=O)c1ccc(Nc2ncc(-c3ccccc3)o2)cc1,0.63

row,SMILES,inhibition [%]
1,CCNC(=O)O[C@H]1CN[C@H](C#Cc2cc3ncnc(Nc4ccc(OCc5cccc(F)c5)c(Cl)c4)c3s2)C1,0.96
2,CCN(CC)S(=O)(=O)c1ccc(OC)c(Nc2ncc(-c3ccccc3)o2)c1,0.86
3,COc1ccc(-c2oc3ncnc(N)c3c2-c2ccc(NC(=O)Nc3cc(C(F)(F)F)ccc3F)cc2)cc1,2.21
4,CNC(=O)c1cc(-c2ccc(F)cc2)cc(-c2ccc(S(=O)(=O)N3CCCC3)cc2)c1N,1.6
5,CCn1c(-c2nonc2N)nc2ccccc21,6.65
6,CCn1c(-c2nonc2N)nc2c(C#CC(C)(C)O)nc(OC[C@H](N)c3ccccc3)cc21,2.85
7,CCn1c(-c2nonc2N)nc2cnc(Oc3cccc(NC(=O)c4ccc(N(C)C)cc4)c3)cc21,85.5
8,COc1ccc(CNC(=O)c2ccc(-c3cc(-c4nnc(C)o4)ccc3C)cc2)cc1,2.49
9,Clc1ccc(-c2nn3ncccc3c2-c2ccnc(Nc3ccccc3)n2)cc1,2.28
10,COc1cc(/C=N/Nc2ncnc3[nH]ncc23)ccc1O,1.5
11,CCOc1ccc2c(-c3ccnc(Nc4cccc(C(F)(F)F)c4)n3)cnn2n1,-1.15
12,NS(=O)(=O)c1ccc(N/N=C2\C(=O)Nc3ccc4ncccc4c32)cc1,7.13
13,O=C(O[C@H]1CN[C@H](C#Cc2cc3ncnc(Nc4ccc(Cc5ccccc5)cc4)c3s2)C1)N1CCOCC1,2.02
14,FC(F)(F)c1cccc(-c2nn3ncccc3c2-c2ccnc(Nc3ccc4c(c3)OCCO4)n2)c1,0
15,c1cc(-c2cnn3nc(N4CCOCC4)ccc23)nc(NC2CC2)n1,1.67
16,COc1ccc(-c2cc3c(N)ncnc3o2)cc1,-0.42
